# Reference: PubChem BioAssay (NCI)
# Compounds without any hit were thinned out: in the full panel of roughly 83,000, 20% have a hit.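 A percent growth of 40 corresponds to 60% growth inhibition; 0 means no net growth; -100 means all cells died. Active threshold: below 10.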 Unmarked numbers belong to inactive results. The source made the active and inactive calls.
# System: MDA-MB-468 breast
# Experiment: NCI-60 one-dose screen, 48 h (100 = growth as untreated, 0 = no growth, -100 = all killed)
# Details: 10 µM unless noted
row,SMILES,growth
1,S=c1nc2[nH]c3ccccc3c2n[nH]1,109%
2,CCOC(=O)C1C(=O)C=C(c2ccccc2)CC1c1sc(N(C)Cc2ccccc2)nc1Cl (stereo not given),80.9%
3,COc1ccc(Oc2nc(Nc3ccc(N4CCCCC4)nc3)ncc2NC(=O)c2cc(OC)cc(OC)c2)cc1,23.4%
4,COc1ccc(-c2cc(/C=C/C(=O)c3ccc(OC)c(OC)c3)[nH]n2)cc1,21.4%
5,CCOC(=O)/C(C#N)=C\Nc1ccc2ncnc(Nc3ccc(Cl)cc3Cl)c2c1,56.4%
6,O=Cc1cc2ccccc2nc1Oc1ccc(C(F)(F)F)cc1,90.7%
7,O=[N+]([O-])c1ccc(Cl)c(S(=O)(=O)O)c1,112%
8,O=C(N/N=c1/ccoc2cccnc12)N1CCN(c2ncccn2)CC1,2.98% (active)
9,Nc1cc(-c2c[nH]c3ccccc23)nc2cc(-c3c[nH]c4ccccc34)nn12,52.1%
10,O=C1/C=C/[C@@H](O)[C@@H]2C[C@@H](O)C[C@H]2/C=C/CCC[C@H](CCc2cccc3ccccc23)O1,-32.4% (active)
11,Oc1[nH]c2ccc(Cl)cc2c1/C=c1/ccc2c(c1)N=C(c1ccc(F)cc1)N=2,9.65% (active)
12,CC(C)NC(=O)c1cc(-c2ccc(NC(=O)Nc3ccc(F)cc3)cc2)nc2cccnc12,88.9%
13,C=C(C)[C@@H]1CC[C@]2(N=C=O)CC[C@]3(C)[C@H](CC[C@@H]4[C@@]5(C)Cc6c([nH]c7ccccc67)C(C)(C)[C@@H]5CC[C@]43C)[C@@H]12,92.5%
14,COc1cccc(NC(=O)Nc2ccc(Nc3ncnc4[nH]c(C)c(C)c34)cc2)c1,112%
15,O=C(Nc1ccc(Oc2cccc(F)c2)c(Cl)c1)c1cnccn1,0.0833% (active)
16,ClCC1(Cn2cnc3c(Cl)nc(Cl)nc32)COC1,19.4%
17,CN(C)CCNc1cccc2sc3ccc(O)cc3c(=O)c12,28.1%
18,Cc1ccccc1CCO,97.5%
19,Cc1cc2c(c(C)c1Cl)C(=O)/C(=C/c1ccc(O)c(O)c1)O2,109%
20,C#Cc1cccc(NC(=O)c2ccc(Cl)cc2Cl)c1,102%

row,SMILES,growth
1,CCOC(=O)C1=C(C)N=C2Sc3ccccc3N2C1c1ccccc1 (stereo not given),74.8%
2,O=S1(=O)C=C(c2ccccc2)C(c2ccccc2)=C1,-68.5% (active)
3,Cc1ccc2nc(N)nnc2c1,102%
4,CC(C)CCC(=O)[C@@H](C)[C@H]1[C@@H](OC2OCC(O)C(O)C2NS(C)(=O)=O)C[C@H]2[C@@H]3CC=C4C[C@@H](O)CC[C@]4(C)[C@H]3CC[C@]12C (stereo not given in full),43.8%
5,O=S(=O)(NCCCNc1nccc(-c2[nH]c(-c3ccccc3)nc2-c2ccc(Cl)c(O)c2)n1)c1ccc(Br)cc1,25.9%
6,CC(=O)O[C@H]1CC[C@@]2(C)C(=CC[C@@H]3[C@@H]2CC[C@]2(C)C(c4cccnc4)=CC[C@@H]32)C1,26.5%
7,NC(=O)c1c(NC(=O)c2cccc(C(F)(F)F)c2F)sc2c1CCC(=O)C2,-1.45% (active)
8,NC(=S)N/N=C(/c1cccs1)C1CC1,37.4%
9,CCNC(=O)N1CCc2cc(OC)c(OCCc3ccc(OC)cc3)cc2C1c1ccc(OC)cc1C (stereo not given),12.6%
10,CCOc1cccc(/C=N/NC(=O)c2ccccc2Nc2ccnc(C(F)(F)F)c2)c1O,-23.6% (active)
11,O=C(NCCNc1nccc(-n2ccc3cccnc32)n1)c1ccc(C(F)(F)F)cc1,110%
12,O=C1c2ccccc2C(=O)c2c1ccc1[nH]c(CCl)nc21,-28.6% (active)
13,Cc1ccc2nc(C[n+]3ccc4ccccc4c3)ccc2c1,-3.95% (active)
14,Cc1cccc(-n2c(C)nc3ccc(NC(=O)NCCCl)cc3c2=O)c1,92.7%
15,CN1CSC(=S)N(Cc2ccccc2)C1,7.55% (active)
16,CCCCCCCCCCCCCCCC[N+]1(C)CCCC1c1cccnc1 (stereo not given),-15.8% (active)
17,CCCCCCCCCCCCCCn1cc(C2=C(c3coc4ccc(OC)cc34)C(=O)NC2=O)c2ccccc21,104%
18,Cc1ccc(C23CCC(=O)N2CCc2cncn23)cc1 (stereo not given),85.2%
19,CCCCCCCCNC(C)C(O)c1ccc(SC(C)C)cc1 (stereo not given),17.6%
20,O=C(/C(=C/c1ccc([N+](=O)[O-])cc1)SCc1ccc(F)cc1)c1ccc(Cl)cc1,76.4%
